Screens from PubChem BioAssay.
The list is not random: actives were taken first. Their share in the collection is about 2.8%.
SENP8 block-1: inhibitors of human SENP8 protease | Q96LD8 | recombinant SENP8, Nedd8 substrate fluorescence | inhibition, % at 20 µM | 0.64% of 360,000 active; in the data active = inhibition mostly above about 40%, no sharp cut-off; inactive = mostly below about 27%
SENP7 block: SENP7 protease inhibition; inhibition, % at 5 µM; recombinant SENP7, Z-RLRGG-aminoluciferin luminescence, 40 min; Q9BQF6; AID 434973; 1.5% of 330,000 active;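 active = inhibition above about 50% at the single test dose, limit read from the data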;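 note: plate controls were DMSO with enzyme for no effect and no enzyme buffer wells for full effect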
SENP8 block-2: inhibitors of human SENP8 protease. Q96LD8. 1.2% of 330,000 active. purified SENP8, Z-RLRGG-aminoluciferin cleavage, luminescence. AID 2540. inhibition, % at 10 µM; in the data active = inhibition above about 50%
SENP6 inh: inhibitors of human SENP6 protease. Recombinant SENP6 catalytic domain, aminoluciferin luminescence. inhibition, % at 10 µM. 1.8% of 330,000 active. AID 2599;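 active = inhibition above about 50% at the single tested dose, limit read from the data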;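 note: plate controls were DMSO wells with enzyme for no effect and DMSO wells lacking enzyme for full effect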
Target sequence (Q9GZR1 628-1112 limits assumed): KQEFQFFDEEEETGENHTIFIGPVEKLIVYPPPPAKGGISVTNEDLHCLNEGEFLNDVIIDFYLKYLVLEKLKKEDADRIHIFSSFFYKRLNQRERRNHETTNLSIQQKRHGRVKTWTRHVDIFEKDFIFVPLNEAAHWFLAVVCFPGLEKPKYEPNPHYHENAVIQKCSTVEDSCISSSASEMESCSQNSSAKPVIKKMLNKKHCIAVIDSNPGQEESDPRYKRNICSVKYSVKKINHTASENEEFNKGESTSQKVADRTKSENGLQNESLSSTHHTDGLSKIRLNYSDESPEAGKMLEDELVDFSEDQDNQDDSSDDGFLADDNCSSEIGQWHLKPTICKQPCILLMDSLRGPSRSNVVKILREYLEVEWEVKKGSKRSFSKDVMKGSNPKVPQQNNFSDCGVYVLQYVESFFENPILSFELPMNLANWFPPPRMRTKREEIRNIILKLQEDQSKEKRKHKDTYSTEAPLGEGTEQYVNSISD
HSP90 inh: blocks HSP90-mediated luciferase refolding in reticulocyte lysate | Rabbit reticulocyte lysate, luciferase refolding luminescence, 3 h | inhibition, % at 5.6 µM | 0.91% of 290,000 active | AID 1789;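 active = inhibition above the screen-wide mean plus 3 SD, computed separately per campaign, cut at about 16% in these data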;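 note: 0% = DMSO wells and 100% = 60 µM geldanamycin wells; inhibitors lower the luminescence because luciferase stays unfolded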
SENP8 conf: human SENP8 inhibition, confirmed; 40% of 6,200 active; shares compounds with SENP7 block; Recombinant SENP8, Z-RLRGG-aminoluciferin luminescence, 60 min; inhibition, % at 12.5 µM;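 active = mean inhibition across replicates above about 50%, limit read from the data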
SENP6 confirm: human SENP6 inhibition, confirmed; shares compounds with SENP7 block; recombinant SENP6, Z-RLRGG-aminoluciferin luminescence; inhibition, % at 12.5 µM; 58% of 6,200 active; AID 488915
SENP7 confirm: confirmation of human SENP7 protease inhibitors; shares compounds with SENP7 block; 69% of 6,200 active; inhibition, % at 12.5 µM; recombinant SENP7, Z-RLRGG-aminoluciferin luminescence, 40 min
Casp3 select: selectivity test for SENP inhibitors: human caspase-3 inhibition | shares compounds with SENP7 block | purified caspase-3, Z-DEVD-aminoluciferin luminescence, 60 min | inhibition, % at 12.5 µM | 60% of 6,200 active;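 active = mean inhibition above about 50%, limit read from the data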;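 note: plate controls were enzyme with DMSO for no effect and wells without caspase-3 for full effect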
Luc interf: luminescence interference (SENP counter-screen) | Pre-incubated SENP8/Z-RLRGG-aminoluciferin, luciferase luminescence interference | 39% of 6,200 active | inhibition, % at 12.5 µM | shares compounds with SENP7 block;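 active = mean inhibition above about 50% when retested at one dose, limit read from the data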;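 note: plate controls were DMSO wells with completed reaction for no effect and substrate without enzyme for full effect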
Starred values were filed as active, the others as inactive.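 Rule for the calls, unless noted: active = mean inhibition above about 50% in the one-dose retest (limit read from the data); inactive = the rest.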

Screening O=C(Nc1cccc([N+](=O)[O-])c1)c1ccc2ccccc2c1O returned SENP8 block-1 5, SENP7 block 92*, SENP8 block-2 92*, SENP6 inh 90*, HSP90 inh -3, SENP8 conf -4, SENP6 confirm 30, SENP7 confirm 28, Casp3 select 27 and Luc interf 0.
CN(C)CCCN(C(=O)c1ccc(S(=O)(=O)N2CCc3ccccc32)cc1)c1nc2ccc(F)cc2s1 was read as SENP8 block-1 17, SENP7 block 2, SENP8 block-2 -5, SENP6 inh -12 and HSP90 inh 0.
c1ccc(-c2noc(-c3ccccc3-c3ccccc3)n2)cc1 was read as SENP8 block-1 15, SENP7 block 3, SENP8 block-2 -6, SENP6 inh -7 and HSP90 inh 0.
Screening N#Cc1c(/N=C/c2cccnc2)sc2c1CCCC2 returned SENP8 block-1 32, SENP7 block -10, SENP8 block-2 35, SENP6 inh 55*, HSP90 inh -1, SENP8 conf 57*, SENP6 confirm 56*, SENP7 confirm 67*, Casp3 select 28 and Luc interf 56*.
CCC(=O)OCCNc1cc(SCCC(=O)OC)c2nonc2c1[N+](=O)[O-] was read as SENP8 block-1 32, SENP7 block 11, SENP8 block-2 13, SENP6 inh 37 and HSP90 inh -4.
CC1=NN(C(N)=S)C(=O)C1N=Nc1cccc(Cl)c1C (stereo not given) was read as SENP8 block-1 15, SENP7 block 59*, SENP8 block-2 85*, SENP6 inh 94*, HSP90 inh 4, SENP8 conf 95*, SENP6 confirm 94*, SENP7 confirm 100*, Casp3 select 88* and Luc interf 83*.
O=c1[nH]c2ccccc2cc1CN(Cc1cccnc1)S(=O)(=O)c1ccc(Cl)cc1 was read as SENP8 block-1 -99, SENP7 block 12, SENP8 block-2 -5, SENP6 inh -10 and HSP90 inh -3.
Screening CCCc1ccc(OCc2ccc(C(=O)NN)o2)c(OC)c1 returned SENP8 block-1 20, SENP7 block -5, SENP8 block-2 0, SENP6 inh -1 and HSP90 inh 2.
Screening COc1ccc(-c2nc(-c3cccnc3)no2)cc1 returned SENP8 block-1 -2, SENP7 block 84*, SENP8 block-2 67*, SENP6 inh 77*, HSP90 inh 8, SENP8 conf 78*, SENP6 confirm 78*, SENP7 confirm 96*, Casp3 select 86* and Luc interf 48.
For COc1ccccc1NC(=O)N1CCCC1C(=O)NCc1ccc(F)cc1 (stereo not given) the results were SENP8 block-1 25, SENP7 block -4, SENP8 block-2 0, SENP6 inh 19 and HSP90 inh 2.
For C/C(=N\OC(=O)c1ccc(Cl)c(Cl)c1)c1sc(C)nc1C the results were SENP8 block-1 19, SENP7 block 49, SENP8 block-2 29, SENP6 inh 51*, HSP90 inh -2, SENP8 conf 22, SENP6 confirm 17, SENP7 confirm 33, Casp3 select 35 and Luc interf 3.
For Fc1ccccc1SCc1nnc(-c2ccccc2Br)o1 the results were SENP8 block-1 1, SENP7 block 43, SENP8 block-2 53*, SENP6 inh 14, HSP90 inh 7, SENP8 conf 66*, SENP6 confirm 67*, SENP7 confirm 86*, Casp3 select 49 and Luc interf 30.
`N/C(=N\OC(=O)CCC1CCCC1)c1ccccn1` gave SENP8 block-1 7, SENP7 block 68*, SENP8 block-2 67*, SENP6 inh 87*, HSP90 inh 3, SENP8 conf 82*, SENP6 confirm 80*, SENP7 confirm 95*, Casp3 select 91* and Luc interf 83*.
For O=C(O)c1ccc(-c2noc(-c3cccc(Cl)c3)n2)cc1 the results were SENP8 block-1 11, SENP7 block 97*, SENP8 block-2 98*, SENP6 inh 97*, SENP8 conf 98*, SENP6 confirm 99*, SENP7 confirm 102*, Casp3 select 98* and Luc interf 95*.
For CC(C)C(=O)Nc1cccc(NC(=O)c2cc3ccccc3o2)c1 the results were SENP8 block-1 8, SENP7 block 36, SENP8 block-2 9, SENP6 inh -68 and HSP90 inh -1.
Screening Fc1cccc(-c2csc(-c3ccno3)n2)c1 returned SENP8 block-1 20, SENP7 block 14, SENP8 block-2 5, SENP6 inh 23 and HSP90 inh 4.
`Cc1ccc(Cc2nc(-c3ccccn3)no2)cc1` gave SENP8 block-1 4, SENP7 block 14, SENP8 block-2 -5, SENP6 inh 6 and HSP90 inh 5.
`O=C(CSc1nnc(SCc2ccc(Cl)cc2)s1)N/N=C/c1c[nH]c2ccccc12` gave SENP8 block-1 28 and HSP90 inh 0.
Screening COc1ccc(/C=N/OCC(=O)Nc2nc3ccccc3s2)cc1 returned SENP8 block-1 0, SENP7 block 54*, SENP8 block-2 53*, SENP6 inh 78*, HSP90 inh -2, SENP8 conf -7, SENP6 confirm -6, SENP7 confirm -2, Casp3 select 4 and Luc interf 6.
`O=C(Nc1ccccc1)Nc1ccc(C(=O)N2CCOCC2)cc1` gave SENP8 block-1 19, SENP7 block 82*, SENP8 block-2 61*, SENP6 inh 59*, HSP90 inh 9, SENP8 conf 81*, SENP6 confirm 81*, SENP7 confirm 97*, Casp3 select 93* and Luc interf 82*.
`O=C(Nc1ccc(-n2cnnn2)cc1)c1cn2ccccc2n1` gave SENP8 block-1 -67, SENP7 block 33, SENP8 block-2 -5, SENP6 inh 25 and HSP90 inh -1.
Screening N/C(=N\OC(=O)c1cccc(Cl)c1)c1cccnc1 returned SENP8 block-1 16, SENP7 block 15, SENP8 block-2 7, SENP6 inh 46 and HSP90 inh -1.
CCOc1ccc(N(CC(=O)Nc2ccc(CC)cc2)S(=O)(=O)c2c(C)[nH]c(=O)[nH]c2=O)cc1 was read as SENP8 block-1 2, SENP7 block 14, SENP8 block-2 -13, SENP6 inh 13 and HSP90 inh -6.
For c1ccc(-c2cnc(-c3cccnc3)o2)cc1 the results were SENP8 block-1 -482, SENP7 block 4, SENP8 block-2 0, SENP6 inh 0 and HSP90 inh -1.
